Activity calls are given as the source filed them.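 The calls were made as follows, unless noted: active = compound raises insulin release from rat beta cells at 5 mM glucose, no numeric limit stated; inactive = the rest.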
How the values were obtained:
[1] = Wnt pathway potentiators raising nuclear beta-catenin – imaging, WNT3A-conditioned medium, mouse C2C12, NPC library, primary screen (AID 1117326; in the data active = nuclear beta-catenin stimulation mostly above about 4.2%, no sharp cut-off; inactive = mostly below about 10%); settings: stronger effect = higher value
[2] = stimulators of insulin release from INS-1E, primary screen, cell-based, 5 mM glucose, NPC library (AID 1117329); settings: rat INS-1E insulin secretion, at 10 µM, stronger effect = higher value
[3] = GLP1 release stimulators, primary, NCI-H716, NPC library (AID 1117341;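 active = compound raises GLP1 secretion from the human gut endocrine cells, with no numeric limit stated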); settings: NCI-H716 cells, at 10 µM, stronger effect = higher value
[4] = growth inhibition of GSK3B-pretreated HCT116 cells – cell-based, CellTiter-Glo, 0.2 to 20 µM (AID 1117336;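 active = compounds lowering colon cancer cell viability after pretreatment blocking the GSK3B kinase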); settings: HCT116 viability after GSK3B inhibitor, at 20 µM, stronger effect = higher value
[5] = HCT116 colon cancer cell growth inhibition, primary screen, CellTiter-Glo luminescence, NPC library (AID 1117342;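 active = compounds that lower survival of HCT116 colon cancer cells in the luminescence readout, no numeric limit stated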); settings: at 20 µM (top of the series)
[6] = reduced SW480 viability measured with CellTiter-Glo, NPC library, primary (AID 1117343;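 active = compounds that lower viability of the colon cancer cells in the luminescence readout, with no numeric limit stated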); settings: CellTiter-Glo luminescence; at 20 µM (top of the series) unless noted
[7] = NPC library primary testing for decreased DLD-1 cell viability via CellTiter-Glo (AID 1117346;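 active = compounds that lower survival of DLD-1 colon cancer cells in the luminescence readout, no cutoff given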); settings: DLD-1 viability, CellTiter-Glo luminescence; at 20 µM (top of the series)
[8] = inhibition of endothelial tube formation, primary screen, imaging, VEGF stimulated, CD31 staining, tube area, NPC library (AID 1117340;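 active = compound that reduces growth-factor-driven endothelial tube area in a mixed cell culture, no cutoff stated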); settings: VEGF-stimulated ADSC/ECFC co-culture, at 10 µM, stronger effect = higher value
[9] = target: Mitogen-activated protein kinase 7 (Homo sapiens) (UniProt Q13164); experiment: Gal4-ERK5 driven luciferase induction – cell-based, HTS, primary screen (AID 1508626;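 active = luciferase signal above three times the same-plate solvent-only control wells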;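 also: luciferase driven by Gal4-ERK5 fusion binding five Gal4 sites before minimal TATA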); settings: HeLa Gal4-ERK5 transactivation, 18 h, at 5 µM, stronger effect = higher value
Mitogen-activated protein kinase 7 (Homo sapiens), sequence (Q13164 whole entry, looked up, the tested form may be a part): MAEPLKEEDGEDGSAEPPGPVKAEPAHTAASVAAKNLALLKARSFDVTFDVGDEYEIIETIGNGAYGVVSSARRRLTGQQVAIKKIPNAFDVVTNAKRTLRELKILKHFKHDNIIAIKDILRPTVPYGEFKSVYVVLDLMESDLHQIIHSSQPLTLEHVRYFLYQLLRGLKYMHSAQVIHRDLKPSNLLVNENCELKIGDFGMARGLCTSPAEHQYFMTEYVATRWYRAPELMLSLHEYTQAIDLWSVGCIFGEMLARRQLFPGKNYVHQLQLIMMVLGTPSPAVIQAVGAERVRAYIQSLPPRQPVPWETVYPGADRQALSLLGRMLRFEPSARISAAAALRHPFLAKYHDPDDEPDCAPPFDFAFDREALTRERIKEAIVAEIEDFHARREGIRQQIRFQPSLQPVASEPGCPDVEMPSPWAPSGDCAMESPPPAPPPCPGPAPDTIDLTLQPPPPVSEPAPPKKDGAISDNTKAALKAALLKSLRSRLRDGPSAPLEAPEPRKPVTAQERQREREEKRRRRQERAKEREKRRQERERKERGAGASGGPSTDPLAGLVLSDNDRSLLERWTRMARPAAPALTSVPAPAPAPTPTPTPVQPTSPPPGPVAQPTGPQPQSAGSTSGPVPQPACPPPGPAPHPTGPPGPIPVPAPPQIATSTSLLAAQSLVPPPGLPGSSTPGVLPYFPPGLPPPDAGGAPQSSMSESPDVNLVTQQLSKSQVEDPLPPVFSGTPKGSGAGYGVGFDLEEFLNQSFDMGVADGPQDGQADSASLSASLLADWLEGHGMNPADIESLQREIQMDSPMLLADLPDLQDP

[10] = target: NAD(+) hydrolase SARM1 (Homo sapiens) (UniProt Q6SZW1); experiment: blocking NAD cleavage by SARM1 SAM-TIR – cell lysate, NAD-Glo luminescence (AID 1508614;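 active = compound whose remaining NAD level is above about 45 nM, limit read from the data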;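 also: higher remaining NAD means stronger inhibition of SARM1 NADase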); settings: SAM-TIR HEK293T lysate NADase, at 1 µM, stronger effect = higher value
NAD(+) hydrolase SARM1 (Homo sapiens), sequence (Q6SZW1 whole entry, looked up): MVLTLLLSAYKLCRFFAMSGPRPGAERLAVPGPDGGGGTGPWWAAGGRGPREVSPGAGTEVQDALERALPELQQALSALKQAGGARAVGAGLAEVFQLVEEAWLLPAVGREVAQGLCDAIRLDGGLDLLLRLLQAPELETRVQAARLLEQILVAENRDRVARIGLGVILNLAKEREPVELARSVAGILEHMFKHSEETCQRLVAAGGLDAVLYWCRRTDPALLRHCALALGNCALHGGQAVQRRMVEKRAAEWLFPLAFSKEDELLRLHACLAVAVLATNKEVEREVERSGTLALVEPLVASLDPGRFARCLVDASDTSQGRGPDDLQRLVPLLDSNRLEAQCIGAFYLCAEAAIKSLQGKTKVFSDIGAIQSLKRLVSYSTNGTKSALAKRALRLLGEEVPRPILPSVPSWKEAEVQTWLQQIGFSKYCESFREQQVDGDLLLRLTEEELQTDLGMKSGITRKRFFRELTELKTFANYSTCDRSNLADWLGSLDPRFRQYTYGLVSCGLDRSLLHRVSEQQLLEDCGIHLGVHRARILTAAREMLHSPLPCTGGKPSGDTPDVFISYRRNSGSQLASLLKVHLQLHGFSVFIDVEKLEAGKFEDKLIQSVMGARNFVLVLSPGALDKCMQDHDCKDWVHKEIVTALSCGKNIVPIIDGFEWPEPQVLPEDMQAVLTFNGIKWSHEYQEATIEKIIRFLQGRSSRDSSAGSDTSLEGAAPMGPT

[11] = viability loss with induced miR-34 in A549 – imaging, A549 dox-inducible miR-34, nuclei and caspase counts, primary screen (AID 1347080;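 active = compounds whose cell count with miR-34 switched on is under 0.7 times the count with it off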); settings: A549 miR-34 inducible, Hoechst nuclei count, 48 h
[12] = galactose survival enhancers in mitochondrial complex I cybrids – cell-based, galactose medium, ATP luminescence, primary screen (AID 1645843;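 active = z-score of at least 1.8 in each of two replicates, scored against plate mean and spread of sample wells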;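 also: positive z means more ATP and so rescue of galactose-driven cybrid death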); settings: complex I mutant cybrid cells, 72 h, stronger effect = higher value

SMILES	nuclear beta-catenin stimulation ([1]; at 10 µM)	nuclear beta-catenin stimulation ([1]; stimulation, at 2 µM) [%]	insulin secretion stimulation [2]	GLP1 secretion stimulation [3]	viability decrease [4]	inhibition of viability [5]	viability decrease (inhibition) [6]	viability decrease (inhibition) [7]	tube area decrease [8]	luciferase signal [9]	remaining NAD [10]	fold change ([11]; stronger effect = lower value, cell number ratio, induced over uninduced)	fold change ([11]; measured here: relative caspase fold change +Dox/-Dox)	cell count ([11]; measured here: total cells with miR-34 induction, stronger effect = lower value)	cell count ([11]; measured here: total cells without miR-34 induction)	z-score [12]
Cc1c(O)cc2c(c1C)O[C@](C)(CCC[C@H](C)CCC[C@H](C)CCCC(C)C)CC2	0.3% (inactive)	-0.6	0.7% (inactive)	9.2% (inactive)	–	–	–	–	–	–	–	–	–	–	–	–
c1ccc2ccccc2c1	0.7% (inactive)	7.8	6.8% (inactive)	–	13.1% (inactive)	14.8% (inactive)	-4.5% (inactive)	4.2% (inactive)	–	–	–	–	–	–	–	–
CC(=O)N(c1onc(C)c1C)S(=O)(=O)c1ccc(N)cc1	0.7% (inactive)	0.2	-0.8% (inactive)	-0.8% (inactive)	-73.1% (inactive)	-3.87% (inactive)	30.4% (inactive)	5.3% (inactive)	-1% (inactive)	40 AU (inactive)	–	–	–	–	–	–
O=C(OCCO)c1ccccc1O	0.5% (inactive)	-2.3	0.25% (inactive)	-2.5% (inactive)	–	–	–	–	–	–	–	–	–	–	–	–
Cc1c(C)n(CCN(C)C)c2ccc(C(=O)OCCN(C)C)cc12	1.1% (inactive)	14.1	0.4% (inactive)	–	41.2% (inactive)	27.7% (inactive)	71.7% (active)	0.9% (inactive)	–	–	–	–	–	–	–	–
O=C(O)C1(C(=O)O)CCC1.[NH2-].[NH2-].[Pt+2]	0% (inactive)	-2.2	-0.3% (inactive)	3% (inactive)	67.5% (active)	31.7% (inactive)	2.3% (inactive)	5.7% (inactive)	55.4% (active)	40 AU (inactive)	10 nM (inactive)	–	–	–	–	–
C[C@]12CC[C@@H]3c4ccc(O)cc4CC[C@H]3[C@@H]1CC[C@@H]2OC(=O)CCC1CCCC1	28.4% (inactive)	2.5	0.5% (inactive)	3.6% (inactive)	-8.5% (inactive)	6.73% (inactive)	27% (inactive)	-23.3% (inactive)	110% (active)	84 AU (inactive)	10 nM (inactive)	–	–	–	–	–
CCCn1cnc2c1c(=O)n(CCCCC(C)=O)c(=O)n2C	6.6% (inactive)	-0.2	-1.25% (inactive)	-4.5% (inactive)	14.1% (inactive)	20.6% (inactive)	-2.8% (inactive)	19.6% (inactive)	–	–	–	1.02 (inactive)	0.994	10000	9790	0.675 (inactive)
CO[C@H]1O[C@@H]2O[C@@]3(C)CC[C@H]4[C@H](C)CC[C@@H]([C@@H]1C)[C@@]24OO3	1.9% (inactive)	11.7	-0.85% (inactive)	2% (inactive)	33.2% (inactive)	-3% (inactive)	2.9% (inactive)	7.2% (inactive)	–	–	–	–	–	–	–	–
Cc1cc(-c2ccc(N=Nc3c(S(=O)(=O)O)cc4cc(S(=O)(=O)O)cc(N)c4c3O)c(C)c2)ccc1N=Nc1c(S(=O)(=O)O)cc2cc(S(=O)(=O)O)cc(N)c2c1O	-3.5% (inactive)	-1.8	2.95% (inactive)	-8.7% (inactive)	35.2% (inactive)	22.2% (inactive)	37.9% (inactive)	23.9% (inactive)	–	–	–	–	–	–	–	–
CCOc1ccccc1C(N)=O	0.9% (inactive)	1.6	-1.8% (inactive)	1.9% (inactive)	-5.85% (inactive)	22.9% (inactive)	31.4% (inactive)	-1.45% (inactive)	-6.8% (inactive)	–	10 nM (inactive)	–	–	–	–	–
CCCCCCCCCCCCCCCCCC[N+](C)(C)CCC[Si](OC)(OC)OC	-0.6% (inactive)	-0.8	-0.25% (inactive)	-3.1% (inactive)	14.4% (inactive)	12.9% (inactive)	-2.9% (inactive)	1.7% (inactive)	–	–	–	–	–	–	–	–
CCCC(=O)O[C@]1(C(=O)CO)CC[C@H]2[C@@H]3CCC4=CC(=O)CC[C@]4(C)[C@H]3[C@@H](O)C[C@@]21C	0.1% (inactive)	1.4	1.4% (inactive)	3.7% (inactive)	-45.5% (inactive)	24.2% (inactive)	19.8% (inactive)	1% (inactive)	18.3% (inactive)	148 AU (inactive)	10 nM (inactive)	–	–	–	–	–
COc1ccc2c(c1)c1c3n2CCN(C)C3=NCC1	1.3% (inactive)	0.5	1.05% (inactive)	6.4% (inactive)	–	–	–	–	–	–	–	–	–	–	–	–
CC(C)=CCC[C@@](C)(O)[C@H]1CC=C(C)CC1	1.8% (inactive)	4	3.6% (inactive)	2.7% (inactive)	-34.3% (inactive)	-4.77% (inactive)	-13% (inactive)	-9.9% (inactive)	5% (inactive)	32 AU (inactive)	–	–	–	–	–	–
CCOc1cc(NC(C)=O)ccc1C(=O)OC	2.6% (inactive)	2	4.4% (inactive)	0.3% (inactive)	–	–	–	–	11.7% (inactive)	–	–	–	–	–	–	–

From PubChem BioAssay
